EP2 modulator = EP2 receptor (human) modulation. P43116. EP2-expressing cells, cAMP HTRF FRET, PGE2 co-stimulation. induction, % at 25 µM. 0.83% of 260,000 active;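 active = compounds whose cAMP rise, as percent of the full-agonist control response, exceeds 60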;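 also: rat C6 glioma line stably carrying human EP2 under a CMV promoter; the protocol text gives 20 µM as final concentration; 100% = response of wells given 1 µM PGE2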
Target sequence (P43116 whole entry, looked up): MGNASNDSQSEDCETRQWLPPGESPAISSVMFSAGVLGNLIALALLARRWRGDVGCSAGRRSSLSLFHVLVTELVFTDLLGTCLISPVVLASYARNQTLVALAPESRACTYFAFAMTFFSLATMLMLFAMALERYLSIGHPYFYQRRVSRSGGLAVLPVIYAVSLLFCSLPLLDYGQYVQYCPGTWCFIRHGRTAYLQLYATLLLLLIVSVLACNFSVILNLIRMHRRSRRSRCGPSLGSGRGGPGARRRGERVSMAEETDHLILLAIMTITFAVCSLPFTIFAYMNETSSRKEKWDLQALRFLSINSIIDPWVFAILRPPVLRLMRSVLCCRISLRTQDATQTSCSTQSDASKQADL
PGE2 EP2 inh = EP2 receptor (human) inhibition; P43116; C6 glioma cells expressing human EP2, cAMP TR-FRET; cells stimulated with saturating PGE2; inhibition, % at 25 µM; 0.52% of 260,000 active;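 active = percent inhibition above 40 after rounding to a whole number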;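 also: rat C6 glioma host cells with rolipram phosphodiesterase inhibitor present; the protocol text gives 20 µM as final concentration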
CHT PAM = allosteric activators of human choline transporter CHT; 0.49% of 310,000 active; Q9GZV3; CHT-expressing cells, membrane potential dye, choline EC20; active compounds read high; LV-AA mutant CHT in HEK293 cells; B-score at 10 µM; AID 488977;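 active = initial fluorescence not abnormally high and integrated response B-score, plate-corrected, over 3 SD above library mean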
CHT block = inhibits the human high affinity choline transporter | CHT-expressing cells, membrane potential dye, choline response; active compounds read low | B-score at 10 µM | 0.86% of 310,000 active;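 active = B-score over 3 SD under the library average, and starting fluorescence ratio not unusually high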;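 also: choline stimulus applied at its EC90 after an EC20 pre-addition; B-score computed on integrated fluorescence ratio after choline addition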
CHT block conf = human CHT inhibition, confirmatory screen | shares compounds with CHT block | CHT-expressing cells, choline membrane potential dye; LV-to-AA substituted CHT, HEK293 cells | CHT activity remaining % of control (active compounds read low), % at 10 µM | 70% of 2,400 active | AID 493221;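 active = choline transporter activity left, mean of duplicates at 10 µM, below buffer-only control mean minus 3 SD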;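 also: depolarization triggered by choline at its EC90 following an EC20 pre-addition; 0% = hemicholinium-3 full block and 100% = buffer-only control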
HEK293 CHT ctr = activity in parental HEK293 cells lacking CHT. shares compounds with CHT block. membrane potential dye, choline response; active = decrease or increase beyond buffer ±3SD. membrane potential ratio readout (active if shifted either direction beyond buffer ±3SD; no single direction) at 10 µM. 4% of 2,400 active. AID 493222;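 also: parental cells lack the transporter so any hit is non-specific; ratio is peak minus trough fluorescence over baseline after EC90 choline challenge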
Starred values were filed as active, the others as inactive; i = inactive; x = no result shown. Shown are actives, neighbours in structure and some others; about 2% of the full set was active somewhere.

SMILES	EP2 modulator	PGE2 EP2 inh	CHT PAM	CHT block	CHT block conf	HEK293 CHT ctr
CC(C)[C@H]1C(=O)Nc2ccccc2N1C(=O)N[C@@H](Cc1ccccc1)C(=O)N[C@H](Cc1ccccc1)C(=O)O	x	x	i	-7.2*	i	i
COc1ccc(NC(=O)CSc2nnc(-c3ccccc3O)n2-c2ccccc2OC)c(OC)c1	-3.2	9.7	x	x	x	x
COCCSc1nnc(NC(=O)c2ccc(C(C)(C)C)cc2)s1	-27.4	8.3	x	x	x	x
O=C(NC1CCCCC1)c1ccc(S(=O)(=O)NCc2ccco2)cc1	15.3	-3.4	i	-5.48*	i	i
CCOc1cccc2sc(N(CCN(C)C)C(=O)c3ccc4c(c3)OCCO4)nc12	x	x	i	-8.44*	18.6%*	i
CC(=O)Nc1ccc(Sc2ncnc3scc(-c4ccccc4)c23)cc1	25.7	3.9	i	i	x	x
CCCN(CCC)Cc1c(C(=O)N/N=C/C(C)=C\c2ccco2)nnn1-c1nonc1N	x	x	i	-5.26*	60.3%*	i
Cc1ccc(S(=O)(=O)NC2=C(N3CCN(c4ccccc4F)CC3)C(=O)c3ccccc3C2=O)cc1	13.1	6.4	i	i	x	x
COc1ccc(OCC(=O)NC(=S)Nc2ccccc2F)cc1	-18.9	4.5	i	-5.23*	59.5%*	i
O=C(CSc1nnc(-c2ccco2)n1Cc1ccco1)Nc1ccccc1F	11.4	13.2	x	x	x	x
CN(C)C1=NC[C@H](Cc2ccccc2)N1CC1CCCC1	x	x	i	i	x	x
CCCn1c(=N)n(CC(O)COc2cccc(C)c2)c2ccccc21 (stereo unspecified)	-42.5	12.9	i	-5.3*	i	i
CCOC(=O)CC1CCCCN1C(=O)c1cc(COc2cccc3cnccc23)on1 (stereo unspecified)	x	x	i	-5.39*	69.5%*	i
O=C(Nc1cccc(S(=O)(=O)NC2=NCCC2)c1)c1cc(Cl)ccc1[N+](=O)[O-]	x	x	i	-6.78*	20.6%*	i
Cc1ccccc1NC(=O)CN(C)S(=O)(=O)c1ccc(-c2ccc(=O)[nH]n2)s1	x	x	i	i	x	x
Cc1ccccc1-c1nnc(SCC(=O)OC2CCCCC2)o1	32.5	2.7	x	x	x	x
Cc1ccc(S(=O)(=O)NCCC(=O)NC(C)CCc2ccccc2)cc1 (stereo unspecified)	x	x	i	-5.05*	49.6%*	i
C/C(=N\NC(=O)c1nnn(-c2nonc2N)c1CN1CCCCCC1)c1ccc(Br)cc1	x	x	i	i	x	x
CC(=O)Nc1ccc(S(=O)(=O)N(Cc2ccccc2)c2ccccn2)cc1	x	x	i	i	x	x
Cc1[nH]nc2c1C(c1cn(Cc3c(F)cccc3Cl)c3ccccc13)C(C#N)=C(N)O2 (stereo unspecified)	20.4	13.3	x	x	x	x
O=C(NNC(=S)Nc1ccc(Cl)cc1)c1ccccc1OC(F)F	0.2	16.8	i	-5.4*	43.8%*	i
CCCc1nc2oc3c(NCC4CCCO4)ncnc3c2c2c1COC(C)(C)C2 (stereo unspecified)	36.2	6.8	i	-8.07*	16.0%*	i
CCOC(=O)c1ccccc1N/C=C/C(=O)c1cccs1	6.9	3.8	i	-8.51*	41.5%*	i
O=C(C[n+]1cc(-c2ccccc2)n2c1CCCCC2)c1ccc(Cl)cc1	3.4	4.9	i	i	x	x
O=C(Nc1ccc(Cl)c(Cl)c1)C1COc2ccccc2O1 (stereo unspecified)	-104.8	11.1	x	x	x	x
SMILES	EP2 modulator	PGE2 EP2 inh	CHT PAM	CHT block	CHT block conf	HEK293 CHT ctr
N#CCSc1nc2sccc2c(=O)n1-c1ccccc1	x	x	i	-5.53*	i	i
Cc1ccc(NC(=O)CC(C)S(=O)(=O)c2ccc3c(c2)NC(=O)CO3)c(Cl)c1 (stereo unspecified)	x	x	i	i	x	x
CCCCCCCCCCCC(=O)NC1CCS(=O)(=O)C1 (stereo unspecified)	-9.2	3.1	i	i	x	x
Cc1sc2nc(SCCN(C)C)n(-c3ccccc3)c(=O)c2c1-c1ccc(F)cc1	x	x	i	-5.92*	26.2%*	i
CCOc1ccc(NC(=O)CSc2nc(-c3cccs3)cc(C(F)(F)F)n2)cc1	3.8	10.9	x	x	x	x
C/C(=N\NC1=NCCN1)c1ccccc1	-12.7	6.0	i	-6.45*	32.0%*	i
COc1ccc(CNC(=O)COC(=O)c2cc3sccc3n2C)cc1	-59.4	2.9	x	x	x	x
CCn1cc(C(=O)N2C[C@H](C(=O)O)[C@@H](c3ccc(F)cc3)C2)cn1	4.7	x	x	x	x	x
O=C1/C(=C\c2cccnc2)Sc2ccccc21	-75.6	27.2	i	i	x	x
[N-]=[N+]=CC(=O)C(O)(c1ccccc1)C(Cl)c1ccccc1 (stereo unspecified)	x	x	i	i	x	x
COc1ccc(-c2nc(CN3CCN(c4ncnc5ccccc45)CC3)c(C)o2)c(OC)c1	-67.4	3.0	i	-5.1*	51.9%*	i
CN1CCN(c2oc(Cc3cccc4ccccc34)nc2C#N)CC1	-4.6	10.8	i	-6.99*	62.3%*	i
CCOC(=O)c1c(N)ssc1=S	4.4	7.0	i	-11.5*	17.0%*	i
O=C(Nc1ccc(S(=O)(=O)NCC2CCCO2)cc1)c1ccc(Cl)c(Cl)c1 (stereo unspecified)	-33.3	7.6	x	x	x	x
CCOC(=O)c1cc(C(=O)NC(C)c2ccccc2)c(=O)[nH]c1C (stereo unspecified)	x	x	i	-11.5*	26.3%*	i
Cc1onc(-c2ccccc2Cl)c1C(=O)Nc1nnc(-c2cccc([N+](=O)[O-])c2)s1	-23.9	14.6	i	-6.9*	51.4%*	i
COc1cccc(CNc2ccc(N3CCCCC3)cc2)c1OC	-2.4	9.6	i	-14.5*	12.2%*	i
O=C(O)/C=C/c1cn(-c2ccccc2)nc1-c1cc2ccccc2oc1=O	-3.6	1.5	i	i	x	x
CCn1c(N2CCN(S(=O)(=O)c3ccc(Cl)cc3)CC2)nc2ccccc21	-105.9	7.1	i	-11.6*	44.0%*	i
Cc1cc(C[n+]2ccccc2)c(C)cc1C[n+]1ccccc1	-4.5	11.0	x	x	x	x
Cn1c(C(=O)Nc2cccc(Cl)c2)cc2sccc21	-90.4	16.6	x	x	x	x
CC(C)OCCCNC(=O)c1cn(C)c2ccc(S(=O)(=O)N(C)C3CCCCC3)cc2c1=O	x	x	i	i	x	x
CN(C)c1ccc(C2/C(=C(/O)c3ccccc3)C(=O)C(=O)N2CCCC(=O)O)cc1 (stereo unspecified)	3.1	4.5	i	-6.62*	i	i

Screening results from PubChem BioAssay.
